Measurements taken from PubChem BioAssay AID590 (National Center for Advancing Translational Sciences (NCATS), 2007).
The whole screen tested about 59,000 compounds, of which about 6,500 (11%) were called active. Roughly 15% stayed inconclusive and do not appear here. Rule as the data show it: active = max dye-equivalent concentration above about 10 nM; inconclusive = mostly about 1.1 nM to 9.6 nM; inactive = weaker than that. For the sample, actives were picked, then their nearest neighbours and some compounds at random.

Experiment: qHTS Assay for Spectroscopic Profiling in A350 Spectral Region
Settings: Compound autofluorescence, 340/450 nm, Alexa 350 dye-equivalents; hits give high values

Row | SMILES | max dye-equivalent concentration
1 | O=C1CSC(=O)N1CCOCCN1C(=O)CSC1=O | inactive
2 | COc1cc2c(cc1OC)C(c1ccncc1)CC(=O)N2 (stereo not given) | inactive
3 | CC(=O)N1CCN(C(=O)Nc2cccc(C(F)(F)F)c2)CC1 | inactive
4 | N#Cc1ccccc1-c1ccc2ncnc(NCc3cccnc3)c2c1 | inactive
5 | O=P(c1ccc2c(c1)OCCO2)(N1CCOCC1)N1CCOCC1 | inactive
6 | CC1(C)CC(=O)c2cc(OCC(=O)NCC3CCCO3)ccc2O1 (stereo not given) | 1600 nM (active)
7 | c1csc(CN2CCN(Cc3cccs3)C2c2cccs2)c1 | inactive
8 | Cc1cc(C)c2c(n1)nn1c(-n3ccnc3)cc(C)nc21 | 260 nM (active)
9 | N#CNC1=NCN(CCc2ccccc2)CN1 | inactive
10 | CCc1nc2ccccc2n(CCOCCOCCn2c(=O)c(CC)nc3ccccc32)c1=O | 45 nM (active)
11 | C=C(Br)CN1CCN(CC(=C)Br)CC1 | inactive
12 | Cn1cc(-c2nc3cnc(N4CCNCC4)nc3n(CCC#N)c2=O)c2ccccc21 | inactive
13 | CCC(=O)Nc1nc2ccccc2n1Cc1ccccc1C | inactive
14 | CC(C)OCCCNC(=O)C1CC(=O)N(C2CCCCCCC2)C1 (stereo not given) | inactive
15 | CC(=O)NCCc1ccc(S(=O)(=O)N(C)C2CCS(=O)(=O)C2)cc1 (stereo not given) | inactive
16 | O=C(COc1ccc2oc3c(c2c1)CCCC3)Nc1ccccn1 | inactive
17 | O=C(Cn1cc(C(=O)c2cccs2)c2ccccc21)NCc1cccs1 | 25 nM (active)
18 | Cc1cc(N2CCCC2)n2nc(C)c(-c3ccccc3)c2n1 | 220 nM (active)

Row | SMILES | max dye-equivalent concentration
19 | CC(=O)NC(C)c1nc2ccccc2n1Cc1ccccc1F (stereo not given) | inactive
20 | CCC(c1nnnn1Cc1ccco1)N(Cc1cc2cc(OC)ccc2[nH]c1=O)C1CCCCC1 (stereo not given) | 21 nM (active)
21 | C[C@@H]1CC[C@H]2[C@H](C)[C@H]3[C@H](C[C@H]4[C@@H]5CC=C6C[C@@H](O)CC[C@@]6(C)[C@@H]5C[C@@H](O)[C@]34C)N2C1 | inactive
22 | CS(=O)(=O)N1CCC2(CC1)CN(Cc1cc(C(F)(F)F)cc(C(F)(F)F)c1)C2 | inactive
23 | CCNc1ncc2nc(CCc3ccccc3)c(=O)n(-c3ccc(OC)cc3)c2n1 | 15 nM (active)
24 | CC(C)NC(=O)N1CC[C@@]2(CCCN(C(=O)c3cccn3C)C2)C1 | inactive
25 | CC(C)CCNc1nc(N2CCCC2)c2c(c1C#N)CCN(C)C2 | 33 nM (active)
26 | COc1ccc(-c2nc3n(c2Br)CCC3)cc1 | inactive
27 | CC(=O)OCc1cc(=O)n(C)c(=O)n1C | inactive
28 | COC(=O)C1=C(C)NC(=O)NC1/C=C/c1ccccc1 (stereo not given) | inactive
29 | Cc1cc(NC(=O)COC(=O)c2ccc(F)c(S(=O)(=O)N3CCOCC3)c2)no1 | inactive
30 | CCNc1ncc2ncc(=O)n(Cc3cccc(OC)c3)c2n1 | 16 nM (active)
31 | Cc1cc(C)c(C(=O)CN2C(=O)CCC2=O)cc1C | inactive
32 | c1ccc(CCN2CCN=C2Cc2ccccc2)cc1 | inactive
33 | Cc1ccc(C(c2nnnn2CS(=O)(=O)c2ccc(C)cc2)N2CCC(C(N)=O)CC2)cc1 (stereo not given) | inactive
34 | COc1ccc(-c2c3c(=O)n(C)c(=O)n(C)c3cn2NC(C)=O)cc1 | 2600 nM (active)
35 | COCCCN1C(=O)c2ccc(C(=O)Nc3ccc(OC)cc3OC)cc2C1=O | inactive
